The supplement of paper PMC10849652
Targets with a hit are over-represented here; the source holds about 8,800 in all. About 0.5% of all pairs of compound and target were hits.

Key:
Assay in all cases: log2 fold change, soluble protein after heating vs DMSO (PISA); higher = thermal stabilisation; K562 lysate, 10 uM; active = over 0.2 and 3.5 SD of the protein, either way, in both replicates (recomputed)
[1] = compound: C#Cc1cccc(Nc2ncnc3cc(OCCOC)c(OCCOC)cc23)c1 [erlotinib]
Procedure, shortened: (§1)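 Dounce homogenisation of K562 pellets in PBS pH 7.4 with 1 mM MgCl2 produced a crude extract, used at 1 mg/mL protein. Exposure to 10 μM compound lasted 30 min, and aliquots were then heated for 3 min across 48°C-58°C, pooled and brought to 0.5% NP-40 at 4°C. The supernatant after 21,000xg for 90 min was quantified by TMTpro 16plex LC-MS/MS with channel sums equalised. Duplicate values are given as log-two fold change in thermal stability relative to solvent controls.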

[2] = compound: C/C(=N\NC(=O)C1=CC(=CC=C1)S(=O)(=O)N2CCOCC2)/C3=C(C=CC(=C3)Cl)O
Procedure, shortened: as §1

[3] = compound: C1=CC(=CC=C1C2=NC3=C(N2)C=C(C=C3)C(=O)N)OC4=CC=C(C=C4)Cl
Procedure, shortened: as §1

[4] = compound: C1=CC2=C(C=CC(=C2)/C=C\3/C(=O)NC(=NCC4=CC=CS4)S3)N=C1
Procedure, shortened: as §1

[5] = compound: C1=CC2=NC=CN=C2C=C1/C=C/3\C(=O)NC(=O)S3
Procedure, shortened: as §1

[6] = compound: C1=CC=C(C=C1)C2=NC(=C(N2)C3=CC=NC=C3)C4=CC(=C(C=C4)Cl)O
Procedure, shortened: as §1

[7] = compound: C1=CC=C2C(=C1)C3=NNC4=CC=CC(=C43)C2=O
Procedure, shortened: as §1

[8] = compound: C1CCN(C1)C(=O)NC2=CC=CC(=C2)NC3=NC=C(C(=N3)NCCC4=CN=CN4)Br
Procedure, shortened: as §1

[9] = compound: C1CN(CCC1(CC2=CC=C(C=C2)Cl)N)C3=NC=NC4=C3C=CN4
Procedure, shortened: as §1

[10] = compound: C1COCCN1CCN2C3=CC=CC=C3N=C2NC(=O)C4=CC(=CC=C4)[N+](=O)[O-] [IRAK-1-4 Inhibitor I]
Procedure, shortened: as §1

[11] = compound: C=CC(=O)N1CCC[C@@H](n2nc(-c3ccc(Oc4ccccc4)cc3)c3c(N)ncnc32)C1 [ibrutinib]
Procedure, shortened: as §1

[12] = compound: CC(=O)c1cnc2ccc(-c3cc(Cl)c(O)c(Cl)c3)nc2c1N[C@H]1CC[C@H](CN(C)C)CC1
Procedure, shortened: as §1

[13] = compound: CC(C)(C)Cn1c(N)nc2ccc(-c3[nH]c(C(C)(C)C)nc3-c3ccc(F)cc3)nc21 [ralimetinib]
Procedure, shortened: as §1

[14] = compound: CC(C)(O)CC(=O)NCCn1ccc2ncnc(Nc3ccc(Oc4cccc(C(F)(F)F)c4)c(Cl)c3)c21
Procedure, shortened: as §1

[15] = compound: CC(C)C1=C2N=C(C=C(N2N=C1)NCC3=CC=CC=C3)NCCCCCCN
Procedure, shortened: as §1

[16] = compound: CC1=C(C(CC(=O)N1)C2=CC=C(C=C2)C(F)(F)F)C(=O)NC3=C(C=C4C(=C3)C=NN4)F
Procedure, shortened: as §1

[17] = compound: CC1=C(C2=C(C=C1)C(=O)C3=CC=CC=C3N2CCCN)C
Procedure, shortened: as §1

[18] = compound: CC1=C(C=C(C=C1)NC(=O)C2=CC(=CC=C2)C(C)(C)C#N)NC3=CC4=C(C=C3)N=CN(C4=O)C
Procedure, shortened: as §1

[19] = compound: CC1=C(C=C(C=C1)NC(=O)C2=CC(=CC=C2)N(C)C)NC(=O)C3=CC=C(C=C3)O
Procedure, shortened: as §1

[20] = compound: CC1=CC=C(C=C1)SC2=C3C=C(SC3=CN=C2)C(=O)N
Procedure, shortened: as §1

Measured: log2 fold change

ARHGAP25 isoform 4 (UniProt P42331)
inactive: [1] 0.029 | [2] 0.045 | [3] 0.026 | [4] -0.031 | [5] -0.031 | [6] -0.002 | [7] -0.029 | [8] 0.007 | [9] 0.034 | [10] -0.006 | [11] 0.016 | [12] 0.036 | [13] 0.026 | [14] -0.003 | [15] -0.026 | [16] 0.064 | [17] -0.014 | [18] 0.117 | [19] 0.059 | [20] -0.006

ACADM isoform 2 (UniProt P11310)
active: [15] 0.396
inactive: [1] -0.088 | [2] 0.049 | [3] -0.034 | [4] 0.23 | [5] 0.085 | [6] 0.101 | [7] -0.032 | [8] -0.032 | [9] -0.003 | [10] -0.007 | [11] 0.151 | [12] 0.026 | [13] -0.015 | [14] -0.047 | [16] -0.041 | [17] -0.004 | [18] -0.055 | [19] -0.019 | [20] 0.046

AP4B1 (UniProt Q9Y6B7)
inactive: [1] 0.021 | [2] -0.038 | [3] 0.016 | [4] 0.096 | [5] 0.038 | [6] 0.019 | [7] -0.022 | [8] -0.018 | [9] 0.188 | [10] 0.013 | [11] -0.028 | [12] -0.048 | [13] -0.044 | [14] 0 | [15] 0.034 | [16] 0.003 | [17] -0.027 | [18] -0.02 | [19] -0.041 | [20] -0.041

ANXA5 (UniProt P08758)
inactive: [1] -0.011 | [2] -0.001 | [3] -0.024 | [4] 0.014 | [5] -0.016 | [6] -0.023 | [7] 0.009 | [8] -0.003 | [9] -0.049 | [10] -0.03 | [11] -0.009 | [12] -0.005 | [13] 0.014 | [14] 0.038 | [15] -0.026 | [16] 0.007 | [17] 0.032 | [18] -0.024 | [19] 0 | [20] 0.005

ALDH6A1 (UniProt Q02252)
Chain of UniProt Q02252 (Q02252 whole entry, looked up): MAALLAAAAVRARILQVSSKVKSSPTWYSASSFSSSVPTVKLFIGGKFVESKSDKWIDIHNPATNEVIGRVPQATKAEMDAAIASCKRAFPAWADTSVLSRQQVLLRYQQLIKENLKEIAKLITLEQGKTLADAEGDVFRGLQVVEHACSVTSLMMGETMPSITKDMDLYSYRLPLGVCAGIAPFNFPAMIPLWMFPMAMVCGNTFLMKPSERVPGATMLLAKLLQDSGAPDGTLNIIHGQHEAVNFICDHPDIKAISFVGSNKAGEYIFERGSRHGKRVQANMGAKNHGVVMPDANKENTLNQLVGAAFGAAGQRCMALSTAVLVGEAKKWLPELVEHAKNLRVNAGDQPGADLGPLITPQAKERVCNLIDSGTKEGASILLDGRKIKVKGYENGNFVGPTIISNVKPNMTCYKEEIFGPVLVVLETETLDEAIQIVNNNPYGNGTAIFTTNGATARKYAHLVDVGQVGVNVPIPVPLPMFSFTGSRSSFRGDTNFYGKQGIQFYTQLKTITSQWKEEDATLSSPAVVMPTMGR
inactive: [1] -0.03 | [2] 0.064 | [3] -0.04 | [4] -0.068 | [5] -0.179 | [6] 0.043 | [7] -0.031 | [8] -0.022 | [9] 0.015 | [10] 0.024 | [11] 0.128 | [12] -0.006 | [13] -0.064 | [14] -0.043 | [15] 0.008 | [16] -0.088 | [17] -0.191 | [18] 0.025 | [19] -0.066 | [20] -0.02

AGTPBP1 (UniProt Q9UPW5)
Chain of UniProt Q9UPW5 (Q9UPW5 whole entry, looked up): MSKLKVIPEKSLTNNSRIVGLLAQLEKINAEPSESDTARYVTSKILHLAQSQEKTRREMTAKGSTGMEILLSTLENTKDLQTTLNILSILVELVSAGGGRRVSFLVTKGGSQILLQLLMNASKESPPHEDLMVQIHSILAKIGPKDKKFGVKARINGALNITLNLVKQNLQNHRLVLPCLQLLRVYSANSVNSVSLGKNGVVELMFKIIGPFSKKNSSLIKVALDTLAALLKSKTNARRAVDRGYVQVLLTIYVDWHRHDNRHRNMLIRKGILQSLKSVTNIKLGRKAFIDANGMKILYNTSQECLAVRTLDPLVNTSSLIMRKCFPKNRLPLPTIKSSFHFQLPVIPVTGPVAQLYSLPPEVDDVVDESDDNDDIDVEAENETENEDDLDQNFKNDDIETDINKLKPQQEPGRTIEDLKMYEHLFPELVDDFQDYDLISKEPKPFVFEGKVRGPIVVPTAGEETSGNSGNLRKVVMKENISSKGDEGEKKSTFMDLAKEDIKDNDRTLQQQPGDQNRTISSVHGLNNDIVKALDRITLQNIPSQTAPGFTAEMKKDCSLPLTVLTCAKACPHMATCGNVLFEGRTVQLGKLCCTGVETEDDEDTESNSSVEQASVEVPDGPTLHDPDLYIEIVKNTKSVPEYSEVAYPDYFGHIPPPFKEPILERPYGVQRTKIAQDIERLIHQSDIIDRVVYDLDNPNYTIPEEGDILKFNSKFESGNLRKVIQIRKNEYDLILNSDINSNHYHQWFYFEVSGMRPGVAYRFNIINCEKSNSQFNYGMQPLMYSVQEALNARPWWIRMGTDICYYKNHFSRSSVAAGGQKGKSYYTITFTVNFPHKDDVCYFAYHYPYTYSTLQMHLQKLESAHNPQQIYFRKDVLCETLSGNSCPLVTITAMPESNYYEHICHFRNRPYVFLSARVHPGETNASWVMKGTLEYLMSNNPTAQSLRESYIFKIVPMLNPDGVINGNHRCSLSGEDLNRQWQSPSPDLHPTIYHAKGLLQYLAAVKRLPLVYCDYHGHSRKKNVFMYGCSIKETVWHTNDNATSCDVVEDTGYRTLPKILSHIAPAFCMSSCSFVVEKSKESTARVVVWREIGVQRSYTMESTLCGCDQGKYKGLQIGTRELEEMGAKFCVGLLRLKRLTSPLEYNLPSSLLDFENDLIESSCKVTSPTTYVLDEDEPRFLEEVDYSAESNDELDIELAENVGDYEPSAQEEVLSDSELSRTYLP
inactive: [1] -0.033 | [2] -0.084 | [3] 0.027 | [4] -0.029 | [5] 0.042 | [6] -0.053 | [7] -0.039 | [8] -0.017 | [9] 0.005 | [10] 0.022 | [11] -0.255 | [12] 0.001 | [13] 0.013 | [14] -0.058 | [15] 0.008 | [16] -0.026 | [17] 0.051 | [18] 0.077 | [19] 0.005 | [20] 0.012

ARHGEF2 (UniProt Q92974)
Chain of UniProt Q92974 (Q92974 whole entry, looked up): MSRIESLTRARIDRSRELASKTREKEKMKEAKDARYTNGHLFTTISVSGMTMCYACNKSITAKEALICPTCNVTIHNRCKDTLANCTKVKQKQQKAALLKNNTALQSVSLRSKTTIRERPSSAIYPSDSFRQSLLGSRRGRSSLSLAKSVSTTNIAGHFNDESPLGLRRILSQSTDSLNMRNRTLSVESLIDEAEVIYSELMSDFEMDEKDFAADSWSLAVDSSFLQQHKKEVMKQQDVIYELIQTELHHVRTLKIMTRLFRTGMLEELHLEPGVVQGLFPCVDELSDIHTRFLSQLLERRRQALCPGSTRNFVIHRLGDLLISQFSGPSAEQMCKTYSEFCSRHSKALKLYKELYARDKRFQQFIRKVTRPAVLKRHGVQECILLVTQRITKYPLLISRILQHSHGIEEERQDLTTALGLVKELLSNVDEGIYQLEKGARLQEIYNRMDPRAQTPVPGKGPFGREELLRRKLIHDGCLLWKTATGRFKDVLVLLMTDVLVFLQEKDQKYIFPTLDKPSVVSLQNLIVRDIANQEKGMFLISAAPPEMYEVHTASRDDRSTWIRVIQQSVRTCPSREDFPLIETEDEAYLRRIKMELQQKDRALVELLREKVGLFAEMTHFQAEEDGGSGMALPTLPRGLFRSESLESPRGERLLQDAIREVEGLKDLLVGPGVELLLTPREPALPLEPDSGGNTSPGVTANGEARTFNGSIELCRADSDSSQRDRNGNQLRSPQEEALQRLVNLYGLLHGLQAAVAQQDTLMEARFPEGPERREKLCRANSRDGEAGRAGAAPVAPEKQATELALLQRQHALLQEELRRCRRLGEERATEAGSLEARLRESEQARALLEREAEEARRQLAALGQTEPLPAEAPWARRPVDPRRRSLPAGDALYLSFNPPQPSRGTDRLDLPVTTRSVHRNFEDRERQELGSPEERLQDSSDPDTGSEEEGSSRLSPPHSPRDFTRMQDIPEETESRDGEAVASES
inactive: [1] -0.006 | [2] -0.041 | [3] -0.014 | [4] -0.017 | [5] 0.002 | [6] 0.039 | [7] -0.007 | [8] -0.051 | [9] -0.018 | [10] -0.005 | [11] 0.028 | [12] -0.003 | [13] 0.043 | [14] 0.005 | [15] 0.014 | [16] 0.008 | [17] -0.034 | [18] 0.047 | [19] 0.018 | [20] 0.01

ANKRD54 (UniProt Q6NXT1)
inactive: [1] -0.005 | [2] 0.01 | [3] 0.122 | [4] -0.036 | [5] 0.025 | [6] 0.037 | [7] 0.02 | [8] 0.008 | [9] -0.035 | [10] 0.003 | [11] -0.054 | [12] -0.002 | [13] 0.063 | [14] -0.006 | [15] 0.044 | [16] 0.003 | [17] 0.001 | [18] -0.006 | [19] 0.01 | [20] -0.023

AMD1 (UniProt P17707)
Chain of UniProt P17707 (P17707 whole entry, looked up): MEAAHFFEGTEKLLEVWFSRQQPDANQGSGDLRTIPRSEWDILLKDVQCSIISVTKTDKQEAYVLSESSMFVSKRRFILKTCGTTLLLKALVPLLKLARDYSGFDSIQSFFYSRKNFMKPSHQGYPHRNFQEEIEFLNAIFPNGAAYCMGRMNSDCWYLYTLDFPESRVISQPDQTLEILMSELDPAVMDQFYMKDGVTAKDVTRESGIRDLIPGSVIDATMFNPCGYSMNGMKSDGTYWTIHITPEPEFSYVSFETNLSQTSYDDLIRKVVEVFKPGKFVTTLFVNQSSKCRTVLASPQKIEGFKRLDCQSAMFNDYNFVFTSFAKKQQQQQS
active: [12] 0.464
inactive: [1] 0.019 | [2] 0.011 | [3] -0.091 | [4] -0.075 | [5] 0.055 | [6] 0.061 | [7] 0.011 | [8] 0.114 | [9] -0.156 | [10] -0.036 | [11] -0.031 | [13] -0.02 | [14] -0.013 | [15] -0.054 | [16] 0.019 | [17] -0.015 | [18] 0.155 | [19] -0.023 | [20] -0.119

AKR1C3 (UniProt P42330)
Chain of UniProt P42330 (P42330 whole entry, looked up): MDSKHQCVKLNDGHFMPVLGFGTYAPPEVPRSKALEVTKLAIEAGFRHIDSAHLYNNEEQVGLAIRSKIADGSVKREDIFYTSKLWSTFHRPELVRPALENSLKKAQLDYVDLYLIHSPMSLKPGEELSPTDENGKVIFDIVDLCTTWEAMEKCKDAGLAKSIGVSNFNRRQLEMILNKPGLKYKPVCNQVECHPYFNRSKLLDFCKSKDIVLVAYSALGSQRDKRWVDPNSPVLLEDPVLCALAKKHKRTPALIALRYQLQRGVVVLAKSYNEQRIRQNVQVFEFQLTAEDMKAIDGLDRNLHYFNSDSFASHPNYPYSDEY
active: [6] 0.3 | [17] 0.247
inactive: [1] 0.002 | [2] 0.023 | [3] -0.1 | [4] 0.029 | [5] 0.008 | [7] 0.024 | [8] 0.05 | [9] 0.029 | [10] -0.017 | [11] -0.033 | [12] 0.016 | [13] -0.028 | [14] -0.003 | [15] -0.039 | [16] 0.011 | [18] 0.02 | [19] -0.035 | [20] 0.001

ANXA11 (UniProt P50995)
inactive: [1] 0.015 | [2] 0.031 | [3] 0.025 | [4] -0.022 | [5] 0.017 | [6] -0.079 | [7] -0.016 | [8] 0.011 | [9] 0.033 | [10] 0.006 | [11] -0.005 | [12] -0.027 | [13] -0.002 | [14] 0.057 | [15] 0.034 | [16] -0.031 | [17] 0.023 | [18] -0.041 | [19] 0.01 | [20] 0

ACACA isoform 4 (UniProt Q13085)
inactive: [1] 0.024 | [2] 0.039 | [3] -0.029 | [4] -0.012 | [5] 0.011 | [6] 0.019 | [7] -0.047 | [8] 0.003 | [9] 0.024 | [10] 0.005 | [11] 0.038 | [12] 0.021 | [13] 0.041 | [14] 0.013 | [15] 0.01 | [16] -0.027 | [17] -0.002 | [18] 0.021 | [19] 0.048 | [20] 0.035

AIMP2 (UniProt Q13155)
inactive: [1] 0.021 | [2] 0.062 | [3] -0.01 | [4] 0.006 | [5] 0.002 | [6] -0.016 | [7] -0.001 | [8] 0.014 | [9] -0.036 | [10] 0.008 | [11] 0 | [12] 0.013 | [13] 0.044 | [14] 0.015 | [15] 0.044 | [16] 0.002 | [17] 0.018 | [18] -0.005 | [19] 0.019 | [20] 0.028

ALDH1A1 (UniProt P00352)
Chain of UniProt P00352 (P00352 whole entry, looked up): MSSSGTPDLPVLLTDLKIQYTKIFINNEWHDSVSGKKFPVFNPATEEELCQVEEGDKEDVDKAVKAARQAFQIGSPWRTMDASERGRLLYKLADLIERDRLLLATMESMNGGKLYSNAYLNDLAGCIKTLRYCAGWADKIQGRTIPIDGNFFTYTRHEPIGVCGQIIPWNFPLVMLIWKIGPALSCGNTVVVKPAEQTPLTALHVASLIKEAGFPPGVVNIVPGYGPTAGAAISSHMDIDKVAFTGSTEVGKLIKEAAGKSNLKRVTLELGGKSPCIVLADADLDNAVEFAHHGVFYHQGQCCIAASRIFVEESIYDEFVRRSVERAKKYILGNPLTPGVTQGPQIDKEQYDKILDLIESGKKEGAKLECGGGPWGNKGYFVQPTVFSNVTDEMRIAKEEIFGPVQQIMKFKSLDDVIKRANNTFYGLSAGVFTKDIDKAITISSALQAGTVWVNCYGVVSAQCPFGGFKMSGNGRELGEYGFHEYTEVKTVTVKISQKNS
active: [17] 0.26
inactive: [1] -0.048 | [2] 0.044 | [3] -0.054 | [4] 0.048 | [5] 0.008 | [6] -0.033 | [7] 0.132 | [8] 0.027 | [9] 0.012 | [10] -0.029 | [11] 0.092 | [12] 0.019 | [13] 0.037 | [14] 0.037 | [15] -0.029 | [16] 0 | [18] -0.005 | [19] 0.028 | [20] 0.011

ABHD11 (UniProt Q8NFV4)
inactive: [1] -0.064 | [2] -0.049 | [3] 0.001 | [4] 0.057 | [5] -0.008 | [6] 0.171 | [7] 0.011 | [8] -0.047 | [9] 0.015 | [10] -0.014 | [11] -0.012 | [12] 0.057 | [13] -0.04 | [14] -0.048 | [15] -0.2 | [16] 0.018 | [17] -0.241 | [18] -0.013 | [19] 0 | [20] -0.017

AARS2 (UniProt Q5JTZ9)
Chain of UniProt Q5JTZ9 (Q5JTZ9 whole entry, looked up): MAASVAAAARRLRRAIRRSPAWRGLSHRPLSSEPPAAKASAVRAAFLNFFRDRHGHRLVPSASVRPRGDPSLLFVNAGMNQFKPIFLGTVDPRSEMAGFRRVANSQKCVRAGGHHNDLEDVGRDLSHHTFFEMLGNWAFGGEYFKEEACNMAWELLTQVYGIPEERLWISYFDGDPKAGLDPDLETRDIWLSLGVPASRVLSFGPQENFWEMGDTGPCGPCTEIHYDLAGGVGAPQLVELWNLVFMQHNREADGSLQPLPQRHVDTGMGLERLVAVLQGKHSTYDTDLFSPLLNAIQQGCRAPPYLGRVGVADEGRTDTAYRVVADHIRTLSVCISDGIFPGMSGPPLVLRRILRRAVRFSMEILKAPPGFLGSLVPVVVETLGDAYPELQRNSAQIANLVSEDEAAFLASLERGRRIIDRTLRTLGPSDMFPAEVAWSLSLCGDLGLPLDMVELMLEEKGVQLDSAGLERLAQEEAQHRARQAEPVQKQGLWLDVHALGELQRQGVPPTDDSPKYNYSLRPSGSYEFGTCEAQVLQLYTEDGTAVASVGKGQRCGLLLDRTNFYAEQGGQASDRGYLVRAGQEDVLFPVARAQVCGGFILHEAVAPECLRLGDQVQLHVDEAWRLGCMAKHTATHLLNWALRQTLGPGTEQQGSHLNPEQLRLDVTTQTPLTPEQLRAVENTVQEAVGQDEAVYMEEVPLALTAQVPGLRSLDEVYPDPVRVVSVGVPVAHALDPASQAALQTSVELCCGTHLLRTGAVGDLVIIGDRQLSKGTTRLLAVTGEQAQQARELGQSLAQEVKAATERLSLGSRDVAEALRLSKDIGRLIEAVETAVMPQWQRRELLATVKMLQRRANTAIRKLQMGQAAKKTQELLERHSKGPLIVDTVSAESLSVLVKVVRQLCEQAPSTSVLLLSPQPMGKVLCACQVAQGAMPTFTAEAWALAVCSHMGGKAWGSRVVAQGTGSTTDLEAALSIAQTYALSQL
inactive: [1] 0.013 | [2] -0.047 | [3] -0.05 | [4] 0.004 | [5] -0.013 | [6] 0.005 | [7] -0.026 | [8] -0.008 | [9] 0.038 | [10] -0.024 | [11] 0 | [12] -0.052 | [13] 0.025 | [14] -0.018 | [15] 0.029 | [16] 0.009 | [17] 0.02 | [18] -0.006 | [19] 0.035 | [20] -0.03
